For 16 targets, log2 fold change results are on record in the supplement of paper PMC10849652.

Experiment in all cases: log2 fold change, soluble protein after heating vs DMSO (PISA); higher = thermal stabilisation; K562 cells, 10 uM, 30 min; active = over 0.2 and 3.5 SD of the protein, either way, in both replicates (recomputed)
Compound in test [1]: COC1=CC=C(C=C1)CN2C=CC3=C2C=C(C=C3)C(=O)NO
In a few lines: (§1)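 Soluble protein was quantified by TMTpro 16plex LC-MS/MS after channel sums were equalised. It was obtained as the supernatant after 21,000xg for 90 min from pooled aliquots of K562 cells (2×10^6 cells/mL, 10 μM compound, 30 min) heated for 3 min across 48°C-58°C and extracted in PBS with 0.5% NP-40 at 4°C. Thermal stability values are relative to control samples and come from duplicates. They are given as log2 fold changes.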

Compound in a further test: CON(C)C(=O)N1N=C(c2cc(F)ccc2F)S[C@@]1(CCCN)c1ccccc1 [filanesib]
The method in brief: as §1

Compound in the next test: CO[C@H]1C[C@@H]2CC[C@@H](C)[C@@](O)(O2)C(=O)C(=O)N2CCCC[C@H]2C(=O)O[C@H]([C@H](C)C[C@@H]2CC[C@H](n3cnnn3)[C@H](OC)C2)CC(=O)[C@H](C)/C=C(\C)[C@@H](O)[C@@H](OC)C(=O)[C@H](C)C[C@H](C)/C=C/C=C/C=C/1C [zotarolimus]
In a few lines: as §1

Compound in a further test: COc1cc(C(=O)O)ccc1NC(=O)[C@@H]1N[C@@H](CC(C)(C)C)[C@](C#N)(c2ccc(Cl)cc2F)[C@H]1c1cccc(Cl)c1F [idasanutlin]
The method in brief: as §1

Compound in a further test: COc1cc(Nc2ncc3c(n2)-c2ccc(Cl)cc2C(c2c(F)cccc2OC)=NC3)ccc1C(=O)O [alisertib]
The method in brief:
as §1

Compound in a further test: COc1cc2ncnc(Nc3ccc(F)c(Cl)c3)c2cc1OCCCN1CCOCC1 [gefitinib]
The method in brief: as §1

Compound in test [2]: COc1cccc2cc(-c3nc([C@H]4CC[C@H](C(=O)O)CC4)n4ncnc(N)c34)[nH]c12
In a few lines: as §1

Compound in another test: CS(=O)(=O)N1CCN(Cc2cc3nc(-c4cccc5[nH]ncc45)nc(N4CCOCC4)c3s2)CC1 [pictilisib]
In a few lines: as §1

Compound in test [3]: COc1cc2nc(-c3cc(F)ccc3O)nc(N[C@@H]3CNC[C@H]3C(C)(C)O)c2cc1OC
The method in brief: as §1

Compound in the next test: CS(=O)(=O)CCNCc1ccc(-c2ccc3ncnc(Nc4ccc(OCc5cccc(F)c5)c(Cl)c4)c3c2)o1 [lapatinib]
The method in brief: as §1

About 7,900 targets were measured; listed, in parts, are those with a hit and a random draw of the rest. About 0.6% of all pairs of compound and target were hits. Unmarked numbers belong to inactive results.

UniProt Q9UNA0, sequence (Q9UNA0 whole entry, looked up): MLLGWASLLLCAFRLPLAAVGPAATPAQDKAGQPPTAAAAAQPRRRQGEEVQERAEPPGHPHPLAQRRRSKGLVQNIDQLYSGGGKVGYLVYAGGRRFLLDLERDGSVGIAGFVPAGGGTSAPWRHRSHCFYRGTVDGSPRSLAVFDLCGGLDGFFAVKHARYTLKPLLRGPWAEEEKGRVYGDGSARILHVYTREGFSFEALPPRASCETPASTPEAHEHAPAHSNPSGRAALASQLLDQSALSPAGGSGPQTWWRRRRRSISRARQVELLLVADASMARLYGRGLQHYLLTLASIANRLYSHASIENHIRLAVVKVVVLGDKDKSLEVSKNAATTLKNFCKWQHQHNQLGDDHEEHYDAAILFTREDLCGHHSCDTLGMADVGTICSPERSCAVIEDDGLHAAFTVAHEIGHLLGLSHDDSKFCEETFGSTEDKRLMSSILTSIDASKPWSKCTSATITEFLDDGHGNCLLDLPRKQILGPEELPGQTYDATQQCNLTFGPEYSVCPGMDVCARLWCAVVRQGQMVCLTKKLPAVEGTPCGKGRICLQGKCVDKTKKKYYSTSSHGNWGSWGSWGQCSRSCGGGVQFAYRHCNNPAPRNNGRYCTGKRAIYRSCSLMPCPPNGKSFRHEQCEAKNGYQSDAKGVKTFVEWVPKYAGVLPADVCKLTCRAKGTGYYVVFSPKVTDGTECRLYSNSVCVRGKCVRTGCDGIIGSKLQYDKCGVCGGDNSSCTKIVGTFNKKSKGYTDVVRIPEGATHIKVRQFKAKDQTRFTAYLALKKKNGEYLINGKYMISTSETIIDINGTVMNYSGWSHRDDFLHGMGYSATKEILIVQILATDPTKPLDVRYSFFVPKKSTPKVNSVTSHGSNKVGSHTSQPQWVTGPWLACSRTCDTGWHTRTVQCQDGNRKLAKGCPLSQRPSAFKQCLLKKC
UniProt Q13444, sequence (Q13444 whole entry, looked up): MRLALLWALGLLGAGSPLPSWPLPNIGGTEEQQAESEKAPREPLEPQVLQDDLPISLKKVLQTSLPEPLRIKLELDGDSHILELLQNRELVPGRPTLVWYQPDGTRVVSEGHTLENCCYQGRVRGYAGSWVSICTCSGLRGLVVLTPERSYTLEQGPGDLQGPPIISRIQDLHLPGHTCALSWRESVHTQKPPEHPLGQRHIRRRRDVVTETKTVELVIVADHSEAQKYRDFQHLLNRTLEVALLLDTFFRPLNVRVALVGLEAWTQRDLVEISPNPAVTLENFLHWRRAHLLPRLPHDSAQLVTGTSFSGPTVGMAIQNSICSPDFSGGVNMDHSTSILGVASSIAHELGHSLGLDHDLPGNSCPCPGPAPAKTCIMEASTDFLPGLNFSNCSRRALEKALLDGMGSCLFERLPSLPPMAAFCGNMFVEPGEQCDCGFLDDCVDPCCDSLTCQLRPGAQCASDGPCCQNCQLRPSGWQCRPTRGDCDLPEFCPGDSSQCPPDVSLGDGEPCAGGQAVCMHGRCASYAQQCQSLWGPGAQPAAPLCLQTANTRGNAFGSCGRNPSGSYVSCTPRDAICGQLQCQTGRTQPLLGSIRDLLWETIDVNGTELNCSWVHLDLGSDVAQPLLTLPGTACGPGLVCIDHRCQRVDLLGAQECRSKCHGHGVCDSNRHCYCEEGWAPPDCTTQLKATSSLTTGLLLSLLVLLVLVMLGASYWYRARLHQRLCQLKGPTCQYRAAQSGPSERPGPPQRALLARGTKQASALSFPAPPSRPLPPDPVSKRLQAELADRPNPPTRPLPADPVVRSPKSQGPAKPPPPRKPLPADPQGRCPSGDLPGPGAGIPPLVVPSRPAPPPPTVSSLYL
UniProt Q9UHQ4, sequence (Q9UHQ4 whole entry, looked up): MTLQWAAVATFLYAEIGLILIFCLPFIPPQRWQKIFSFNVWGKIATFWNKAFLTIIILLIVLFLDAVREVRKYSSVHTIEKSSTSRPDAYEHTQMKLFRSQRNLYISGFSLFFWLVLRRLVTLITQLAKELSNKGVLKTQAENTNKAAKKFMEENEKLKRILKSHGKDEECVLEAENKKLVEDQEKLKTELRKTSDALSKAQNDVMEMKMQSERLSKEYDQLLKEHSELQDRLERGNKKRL
UniProt Q9HC16, sequence (Q9HC16 whole entry, looked up): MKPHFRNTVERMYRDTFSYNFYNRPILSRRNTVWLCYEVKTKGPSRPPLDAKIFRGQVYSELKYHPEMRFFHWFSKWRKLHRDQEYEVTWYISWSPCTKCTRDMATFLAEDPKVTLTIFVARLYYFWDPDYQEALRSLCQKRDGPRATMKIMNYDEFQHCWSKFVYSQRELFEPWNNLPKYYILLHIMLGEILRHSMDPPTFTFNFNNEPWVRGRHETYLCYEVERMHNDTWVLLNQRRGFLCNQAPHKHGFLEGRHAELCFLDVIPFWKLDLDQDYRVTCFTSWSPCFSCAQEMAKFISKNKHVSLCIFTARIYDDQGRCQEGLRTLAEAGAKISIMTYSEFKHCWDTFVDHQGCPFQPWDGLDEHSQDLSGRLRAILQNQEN
UniProt P55196, sequence (P55196 whole entry, looked up): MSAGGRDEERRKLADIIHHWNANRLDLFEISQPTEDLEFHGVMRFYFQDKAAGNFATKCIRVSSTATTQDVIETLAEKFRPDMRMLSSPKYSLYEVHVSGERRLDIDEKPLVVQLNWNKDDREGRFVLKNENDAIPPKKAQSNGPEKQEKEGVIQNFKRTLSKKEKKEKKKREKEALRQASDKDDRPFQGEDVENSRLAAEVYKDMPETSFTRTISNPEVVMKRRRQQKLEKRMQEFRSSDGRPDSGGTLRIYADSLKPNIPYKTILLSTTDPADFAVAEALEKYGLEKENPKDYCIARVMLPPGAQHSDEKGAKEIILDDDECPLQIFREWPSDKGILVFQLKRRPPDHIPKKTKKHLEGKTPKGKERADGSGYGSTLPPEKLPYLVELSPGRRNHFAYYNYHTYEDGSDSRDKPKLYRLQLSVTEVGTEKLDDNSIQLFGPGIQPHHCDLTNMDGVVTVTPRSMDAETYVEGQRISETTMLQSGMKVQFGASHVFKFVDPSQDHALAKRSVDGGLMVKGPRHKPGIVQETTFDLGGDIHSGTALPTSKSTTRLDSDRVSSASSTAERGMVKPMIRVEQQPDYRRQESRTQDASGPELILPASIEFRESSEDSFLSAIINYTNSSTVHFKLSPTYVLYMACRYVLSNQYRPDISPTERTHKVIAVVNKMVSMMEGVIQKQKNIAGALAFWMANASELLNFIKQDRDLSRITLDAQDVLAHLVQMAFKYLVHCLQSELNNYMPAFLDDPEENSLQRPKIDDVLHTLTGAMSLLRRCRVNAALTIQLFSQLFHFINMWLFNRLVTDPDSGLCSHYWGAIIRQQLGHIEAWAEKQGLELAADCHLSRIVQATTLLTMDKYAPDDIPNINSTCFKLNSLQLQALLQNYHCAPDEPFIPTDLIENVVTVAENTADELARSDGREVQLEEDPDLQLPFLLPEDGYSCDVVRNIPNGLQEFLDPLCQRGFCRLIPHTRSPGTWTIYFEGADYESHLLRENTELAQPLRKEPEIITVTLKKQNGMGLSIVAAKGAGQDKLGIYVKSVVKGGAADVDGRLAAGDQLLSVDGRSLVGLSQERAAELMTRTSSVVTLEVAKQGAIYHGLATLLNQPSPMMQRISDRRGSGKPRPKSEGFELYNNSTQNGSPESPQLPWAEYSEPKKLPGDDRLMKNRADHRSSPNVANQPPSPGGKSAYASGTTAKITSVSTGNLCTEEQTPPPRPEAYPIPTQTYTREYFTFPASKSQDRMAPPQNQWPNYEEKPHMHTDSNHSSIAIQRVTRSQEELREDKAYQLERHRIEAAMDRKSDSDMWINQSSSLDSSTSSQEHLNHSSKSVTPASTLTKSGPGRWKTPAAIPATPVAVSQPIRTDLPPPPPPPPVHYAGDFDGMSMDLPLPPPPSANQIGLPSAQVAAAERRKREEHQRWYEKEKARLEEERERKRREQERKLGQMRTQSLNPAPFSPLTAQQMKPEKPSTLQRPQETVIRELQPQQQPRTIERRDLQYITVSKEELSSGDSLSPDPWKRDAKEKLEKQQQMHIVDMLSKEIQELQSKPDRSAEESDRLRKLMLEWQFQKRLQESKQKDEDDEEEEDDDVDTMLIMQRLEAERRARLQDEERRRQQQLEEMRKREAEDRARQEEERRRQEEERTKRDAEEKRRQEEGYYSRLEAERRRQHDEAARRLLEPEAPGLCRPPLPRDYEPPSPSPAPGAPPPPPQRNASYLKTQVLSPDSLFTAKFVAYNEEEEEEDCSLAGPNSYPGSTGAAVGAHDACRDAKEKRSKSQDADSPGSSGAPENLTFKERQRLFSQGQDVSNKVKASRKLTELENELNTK
UniProt Q9UQB8, sequence (Q9UQB8 whole entry, looked up): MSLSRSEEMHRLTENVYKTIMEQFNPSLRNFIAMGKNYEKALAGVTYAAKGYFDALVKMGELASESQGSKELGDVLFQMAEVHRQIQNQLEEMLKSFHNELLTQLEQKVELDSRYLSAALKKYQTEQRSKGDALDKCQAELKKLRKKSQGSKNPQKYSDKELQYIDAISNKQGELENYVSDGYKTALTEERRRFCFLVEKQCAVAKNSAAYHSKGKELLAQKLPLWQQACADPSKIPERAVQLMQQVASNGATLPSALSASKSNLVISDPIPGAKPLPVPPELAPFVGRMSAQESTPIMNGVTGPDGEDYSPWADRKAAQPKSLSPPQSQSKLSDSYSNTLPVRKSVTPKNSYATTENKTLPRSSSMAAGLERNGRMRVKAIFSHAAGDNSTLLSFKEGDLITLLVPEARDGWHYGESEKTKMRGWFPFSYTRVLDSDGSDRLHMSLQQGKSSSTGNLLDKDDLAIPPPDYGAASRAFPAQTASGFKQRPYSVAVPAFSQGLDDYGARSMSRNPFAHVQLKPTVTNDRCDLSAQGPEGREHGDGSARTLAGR
UniProt Q9UII2, sequence (Q9UII2 whole entry, looked up): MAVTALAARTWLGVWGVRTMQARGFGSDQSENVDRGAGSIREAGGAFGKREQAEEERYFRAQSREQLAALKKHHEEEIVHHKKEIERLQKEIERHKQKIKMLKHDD
UniProt P53680, sequence (P53680 whole entry, looked up): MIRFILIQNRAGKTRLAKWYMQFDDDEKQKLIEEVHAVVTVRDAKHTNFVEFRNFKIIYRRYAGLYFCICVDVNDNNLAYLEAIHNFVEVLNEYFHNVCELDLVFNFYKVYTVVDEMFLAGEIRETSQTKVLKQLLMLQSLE

For ABCA4 (UniProt P78363), the log2 fold change in test [1] was 0.394; with filanesib it was 0.076; with zotarolimus, 0.031; with idasanutlin, -0.02; with alisertib, -0.071; with gefitinib, 0.014. The log2 fold change in [2] was -0.007; with pictilisib, 0.135.

In the case of AASDH (UniProt Q4L235), the log2 fold change is -0.13 in test [1]; -0.01 with filanesib; -0.221 with zotarolimus; -0.141 with alisertib; 0.041 in test [3]; -0.143 with gefitinib. Moreover, the log2 fold change is 0.207 in test [2], 0.063 with lapatinib and 0.093 with pictilisib.

Regarding BRD8 isoform 2 (UniProt Q9H0E9), the log2 fold change in test [1] was -0.201; in the test with filanesib, 0.042; in the test with zotarolimus, 0.027; with idasanutlin it was -0.027; in test [3], -0.113; in the test with lapatinib, 0.019. Also, the log2 fold change with pictilisib was 0.06.

As for BCAP29 isoform 2 (UniProt Q9UHQ4), the log2 fold change in test [1] was -0.033; with filanesib, -0.047; in the test with zotarolimus, -0.022; in the test with idasanutlin, 0.027; in the test with alisertib, -0.023; in test [3] it was -0.1. Moreover, the log2 fold change is 0.035 with gefitinib, 0.035 in test [2], -0.009 with lapatinib and -0.027 with pictilisib.

For the target BAIAP2 (UniProt Q9UQB8), the log2 fold change was 0.014 in [1]; -0.029 with filanesib; -0.016 in the test with zotarolimus; -0.003 with idasanutlin; 0.008 with alisertib; -0.131 in test [3]. Also, the log2 fold change with gefitinib is -0.026; in test [2] it was -0.024; with lapatinib it was 0.036; with pictilisib, 0.

As for ABHD16A (UniProt O95870), the log2 fold change in test [1] is 0.051; with filanesib, 0.067; with zotarolimus, 0.204; with idasanutlin, -0.042; with alisertib, -0.049; in [3], 0.347 (active). The log2 fold change with gefitinib was 0.158; in test [2], -0.039; with lapatinib, 0.235; in the test with pictilisib, 0.018.

With ATP5IF1 (UniProt Q9UII2), the log2 fold change in test [1] is -0.02; with filanesib, -0.067; with zotarolimus, 0.004; with idasanutlin, 0.093; in the test with alisertib, -0.062; in test [3] it was 0.024. Besides, the log2 fold change is 0.013 in the test with gefitinib, 0.03 in [2], -0.043 with lapatinib and -0.016 with pictilisib.

In the case of ADAMTS5 (UniProt Q9UNA0), the log2 fold change in test [1] is 0.295; with filanesib, -0.051; in the test with zotarolimus, -0.063; with idasanutlin, -0.06; with alisertib, 0.019; with gefitinib, 0.012. Also, the log2 fold change in test [2] was 0.092; with pictilisib, 0.198.

For AP2S1 (UniProt P53680), the log2 fold change in test [1] is -0.031; with filanesib, 0.037; in the test with zotarolimus it was 0.013; with idasanutlin, -0.033; with alisertib, -0.159; in test [3], 0.023. The log2 fold change with gefitinib is 0.017; in test [2], -0.061; with lapatinib, -0.022; in the test with pictilisib, -0.023.

ACADVL isoform 3 (UniProt P49748): the log2 fold change is 0 in test [1]; -0.069 in the test with filanesib; 0.019 in the test with zotarolimus; -0.04 with idasanutlin; -0.031 with alisertib; -0.089 in [3]. For the same target, the log2 fold change with gefitinib was -0.019; in test [2], 0.025; with lapatinib, -0.12; with pictilisib, 0.093.

As to ASNS (UniProt P08243), the log2 fold change in [1] was 0.027; with filanesib, -0.073; with zotarolimus, -0.002; in the test with idasanutlin it was -0.021; with alisertib, -0.027; in test [3], 0.02. In addition, the log2 fold change is -0.032 with gefitinib, 0.034 in test [2], -0.017 in the test with lapatinib and 0.019 with pictilisib.

ADAM15 (UniProt Q13444): the log2 fold change in test [1] was -0.159; with filanesib, 0.065; with zotarolimus, -0.206; in the test with idasanutlin, -0.083; in test [3] it was 0.078; in the test with gefitinib it was -0.029. Besides, the log2 fold change is 0 in the test with lapatinib and -0.045 with pictilisib.

For the target BRIP1 (UniProt Q9BX63), the log2 fold change in test [1] was 0.072; with filanesib it was 0.098; with zotarolimus, 0.061; with idasanutlin it was -0.14; in test [3], 0.126; with gefitinib, 0.047. Also, the figures for the log2 fold change with lapatinib and with pictilisib were 0.003 and 0.067, respectively.

For the target AFDN isoform 1 (UniProt P55196), the log2 fold change in test [1] was -0.151; with filanesib it was 0.024; with zotarolimus it was -0.01; with idasanutlin, 0.019; with alisertib it was 0.127; in test [2], 0.074. Moreover, the log2 fold change with pictilisib was -0.144.

With APOBEC3G (UniProt Q9HC16), the log2 fold change in test [1] is -0.012; with filanesib it was 0.066; in the test with idasanutlin, 0.039; with alisertib it was -0.092; in test [3] it was 0.047; in the test with gefitinib, -0.074. For the same target, the log2 fold change is -0.053 in [2] and 0.046 with lapatinib.

For the target ACSF3 (UniProt Q4G176), the log2 fold change is -0.099 in test [1]; -0.045 with filanesib; -0.01 in the test with zotarolimus; 0.051 in the test with idasanutlin; 0.001 in the test with alisertib; -0.053 in [3]. Besides, the log2 fold change in the test with gefitinib was -0.096; in test [2] it was 0.054; with lapatinib, -0.004; in the test with pictilisib, 0.064.
